Results from ChEMBL document CHEMBL3988442, “University of Dundee, Small-Polar-MMV Screening Library” (2021).
Screen size: about 48,000 compounds; about 13,000 (27%) showed an effect of 50% or more. The list shows a part of the results.

What follows are molecules tested on Wolbachia pipientis (assay: Anti-Wolbachia Cell-Based Screen). Settings: 5 µM.
Format: functional
Design: scale not given: in the data most compounds retested in dose-response had high values

Structure (SMILES)	Percent Effect
O=C(C1CCCCO1)N1CCc2ncnc(NCc3ccon3)c2CC1 (stereo not drawn)	-8.792%
O=C1CCC2(CCOC2)CN1CCCOc1cccnc1 (stereo not drawn)	36.56%
Cc1nsc(NC2CC(=O)N(C(C)(C)C)C2)n1 (stereo not drawn)	-3.11%
Cc1nnc(NCC2(c3ccccc3)CCOCC2)c(C#N)c1C	-16.92%
N#Cc1ccccc1NC(=O)c1ccc2c(c1)OCO2	136.5%
CSCCC(CO)NC(=O)c1ccc2[nH]/c(=N\S(C)(=O)=O)sc2c1 (stereo not drawn)	102%
Cc1nccn1-c1cncc(C2CCCN2Cc2ccccc2)n1 (stereo not drawn)	97.46%
COCCCN1CC2(CCN(Cc3cc(C(C)C)no3)CC2)CC1=O	-15.73%
CCOc1cccc(C2CC(=O)NCc3nc(N)sc32)c1 (stereo not drawn)	2.31%
Cn1cc(C2=NOC(C(=O)NC3(c4ccccc4)CCCC3)C2)cn1 (stereo not drawn)	117.7%
CC(Oc1cc(Cl)cc(Cl)c1)C(=O)NCCS(N)(=O)=O (stereo not drawn)	112.6%
c1cnc(N2CCC3(CCCN(CC4CCCCC4)C3)C2)cn1 (stereo not drawn)	13.44%
Cc1cc(CN2CCN(CCOc3cccc(C#N)c3)CC2)no1	-1.661%
COc1ccc(-c2ccnc3c2C(=O)CCC3)cc1	-3.402%
CC(C)N(C)Cc1cnc2n1CCN(C(=O)Cc1ccsc1)C2.O=C(O)C(F)(F)F	75.58%
C1CC(NCc2nnc(C3CC3)o2)CN(Cc2noc(C3CC3)n2)C1 (stereo not drawn)	132.9%
CC(C)N(C)C(=O)C1=NOC2(CCN(C(=O)c3ccncc3)C2)C1 (stereo not drawn)	5.935%
CNC(=O)CC1CCN(C(=O)NCc2coc3ccccc23)CC1	-8.978%
COc1cccc(SCC(=O)N2CCC(N3CCCC3=O)CC2)c1	-9.437%
COc1cccc(CN2CCN(C(=O)CN3CCOCC3)CC2)n1	-0.8074%
CC(=O)Nc1nc(C(=O)NCCOc2ccc(C)cc2)cs1	-6.104%
Cc1cc(C)nc(Nc2cccc(C3CCCN(S(C)(=O)=O)C3)n2)n1 (stereo not drawn)	85.5%

Structure (SMILES)	Percent Effect
Cc1cc(C(=O)NCc2ccc(F)cc2)c2c(C3CCNC3)noc2n1 (stereo not drawn)	105.3%
Cn1ncc2c(NCC(=O)N3CCNCC3)nc(C(C)(C)C)nc21	-6.319%
CSCC(C)NCc1ccc2[nH]c(C)c(C)c2c1 (stereo not drawn)	7.257%
Cc1ccccc1-c1cccc(CN2C[C@H]3C(=O)NC[C@@]3(C(=O)O)C2)c1	6.685%
N#Cc1ccc(SCCC(=O)N(Cc2cccnc2)C2CC2)cc1	-7.889%
Cc1occc1C(=O)N1CCC2(CCCN(Cc3nccs3)C2)C1.O=C(O)C(F)(F)F (stereo not drawn)	1.287%
Cc1ocnc1C(=O)N1CCC(c2nccn2Cc2ccncc2)CC1	10.72%
COCCOc1ccc(NC(=O)N2CCCC2c2cc(C)no2)cn1 (stereo not drawn)	-1.531%
Cc1cc(S(=O)(=O)Nc2cccc(I)c2)sc1C(=O)O	5.422%
CC(=O)N1N=C(c2cccs2)OC1C(=O)Nc1ccc(C(C)C)cc1 (stereo not drawn)	90.69%
O=C(NCC(F)(F)F)C1CCC(=O)N(C2CCCC2)C1 (stereo not drawn)	11.17%
O=C(c1cccnc1N1CCCC1)N1CCOC(c2ccccc2)C1 (stereo not drawn)	5.885%
CCc1nc(C)cc(N2CCCC(C(=O)c3ccc(OC)cc3C)C2)n1 (stereo not drawn)	-51.86%
COc1ccnc(N2CCN(C(=O)c3cnn(C)c3C3CC3)CC2)n1	4.417%
NC(=O)C1CCN(C(=O)NCc2ccc3c(c2)OCCO3)CC1	2.129%
O=C(NC1CC1)c1nc2c(o1)CN(c1ncccn1)C2	-9.105%
CCC1(CO)CCCN(C(=O)c2cc(COc3cccc(F)c3)[nH]n2)C1 (stereo not drawn)	87.47%
COc1ccccc1CN1C(=O)O[C@@H]2CN(CC3CC3)C[C@@H]21	6.078%
CC(C)CCNC(=O)C(c1cccc(F)c1)N(C)C (stereo not drawn)	-2.485%
COc1c(C2CCCN2Cc2nnc(C3CC3)o2)c(C)nn1C (stereo not drawn)	-22.17%
CCNC(=O)[C@@H]1C[C@H](N)CN1C1CCN(c2ccccc2OC)CC1	-4.243%
CCC(CO)N(Cc1cccs1)C(=O)Cc1ccncc1 (stereo not drawn)	-5.56%

Structure (SMILES)	Percent Effect
Cc1nc(C(=O)N(C)CC(F)(F)C(F)(F)F)c2ccccn12	6.68%
Cc1cccc(CN2CC3(CCN(S(=O)(=O)C4CC4)CC3)OCC2=O)n1.O=C(O)C(F)(F)F	102.5%
Cc1ccc(N2CCC(C3CCN(CC(C)C)CC3)C2)nn1 (stereo not drawn)	-23.48%
Cc1ccccc1C(=O)NC[C@@H]1CCN(C(=O)c2cscn2)C[C@H]1O	3.097%
CN(C)Cc1nn(C)c2c1CN(C(=O)Nc1ccc(F)cc1)C2	-7.35%
CN(CCC1CCOCC1)[C@@H]1c2ccccc2C2(CCNCC2)[C@H]1O	-1.046%
O=C(CCCOc1cccc(F)c1)N1CCCC(n2cccn2)C1 (stereo not drawn)	116.5%
CC(c1ccco1)n1cc(-c2cc(CN3CCCC3)cs2)nn1 (stereo not drawn)	21.85%
Cc1ccc(N2C[C@H]3OCC[C@H]3[C@H](C(=O)NC3CCCC3)C2)nn1	11.3%
Cc1cccc(CNc2cc(C3CCCNC3)ccn2)n1.Cl (stereo not drawn)	115.3%
Cc1ccc(C2COCCN2C(=O)c2ccc(CN(C)C)cc2)o1 (stereo not drawn)	-6.944%
N#Cc1ccc(F)c(CN2CCCC2Cn2cnc3ccccc32)c1 (stereo not drawn)	-5.507%
Cc1ccccc1NS(=O)(=O)c1ccc(C(=O)O)cc1F	0.9629%
COc1ccc(C2CCCCCN2S(=O)(=O)N(C)C)cc1 (stereo not drawn)	-32.58%
Cc1ccc(CNC(=O)NC2CCCN(c3ncccn3)C2)n1C (stereo not drawn)	7.079%
CSCCC1c2nc[nH]c2CCN1Cc1[nH]c2ccc(F)cc2c1C (stereo not drawn)	8.699%
Cc1nnc(N2CCCC3(CN(c4cccc(F)c4)CCO3)C2)o1 (stereo not drawn)	-14.38%
O=C(c1ccoc1)N1CCC2(CC1)C(=O)Nc1ccccc12	5.078%
CS(=O)(=O)N1Cc2ccccc2CC2(CCN(Cc3ccccn3)C2)C1 (stereo not drawn)	113.9%
CCNC(=O)N(C)C1CCN(Cc2ncc(C)c(OC)c2C)CC1	110.9%
Cc1cc(=O)n2nc(Oc3ccc(Cl)c(C)c3)sc2n1	81.92%
CCc1ccc2nc(C)cc(C(=O)N[C@@H]3CNC[C@H]3O)c2c1	-12.87%

Structure (SMILES)	Percent Effect
O=C(O)C(F)(F)F.O=C(O)C(F)(F)F.c1coc(CN2CCCn3c(CN4CCOCC4)nnc3C2)c1	102%
Cc1cnn(C2CN(CC(O)c3ccc(F)cc3)C2)c1 (stereo not drawn)	3.544%
CCOCCNS(=O)(=O)c1ccc2c3c1CCCN3C(=O)CO2	17.61%
O=C(CN1CCSCC1c1ccccc1)N1CCOCC1 (stereo not drawn)	-10.11%
COc1cccc(CNC(=O)c2nc3c(o2)CN(C(=O)N(C)C)C3)c1	-21.04%
Cc1ncsc1C(=O)N1CCC(O)(Cn2c(C)cc3ccncc32)CC1	102%
CC(C)(C)OC(=O)NCC1CCN(C(=O)c2ccccc2O)CC1	15.84%
O=C1CCN(C(=O)C2(c3ccc(F)cc3)CCCC2)CCN1	-16.8%
c1ncn(CC2CN(CCCOc3ccc4c(c3)OCO4)CCO2)n1 (stereo not drawn)	97.52%
Cc1ccc(NCc2cn3c(n2)CN(Cc2ccoc2)CC3)nn1.O=C(O)C(F)(F)F.O=C(O)C(F)(F)F	8.385%
CN1CCCC(NC(=O)c2ccc(C(=O)c3cc[nH]c3)cc2)C1 (stereo not drawn)	107.5%
CC(C)(C)[S+]([O-])CCNC(=O)c1csc(NC2CC2)n1 (stereo not drawn)	7.627%
CCCNC(=O)COc1ccc(C)cn1	4.173%
O=C(C1CCCN(Cc2ccccc2)C1)N1CCc2sccc2C1 (stereo not drawn)	14.78%
CC(C)CC(NC(=O)c1cc(-c2cccn2C)n[nH]1)c1ncnn1C (stereo not drawn)	13.42%
O=C1OCCN1CCc1nc(-c2cc3c4c(c2)CC(=O)N4CCC3)cs1	-4.599%
CCOC(=O)C1(Cc2cccc(Cl)c2)CCCN(Cc2ncc[nH]2)C1 (stereo not drawn)	-2.445%
O=C(c1ccnc(CC2COc3ccccc3C2)c1)N1CCCC1 (stereo not drawn)	99.57%
COCc1cccc(NC(C)C(=O)N(C)Cc2cccc(F)c2)c1 (stereo not drawn)	-0.4154%
O=S1(=O)C[C@@H]2[C@H](C1)N(Cc1ncc[nH]1)CCN2C/C=C/c1ccccc1	-2.971%
CCn1cc(S(=O)(=O)N2CCCC3(CC=CNC3=O)C2)cn1 (stereo not drawn)	97.1%
O=S(=O)(c1cccnc1)N1CCCC1COc1ccccc1 (stereo not drawn)	-14.29%

Structure (SMILES)	Percent Effect
Cc1ccc(-c2nnc(CCC(=O)NCc3cn(C)nc3C)o2)s1	-9.163%
O=C(c1cc(F)cc(Cl)c1)N1CCN(CCO)[C@@H]2CS(=O)(=O)C[C@@H]21	-9.741%
O=C(O)C(F)(F)F.O=S(=O)(C1CC1)N1CCc2ncnc(N3CCCC3)c2CC1	105.6%
CSCC(CCO)NC(=O)Nc1cccc(Br)c1 (stereo not drawn)	-3.109%
CCn1c(C(=O)N2CCN(C(=O)NC(C)C)CC2)cc2ccccc21	-5.351%
COCCC1COC2(CCN(C(=O)CC3CCCC3)CC2)C1 (stereo not drawn)	-6.475%
O=C(Nc1cc(F)ccc1OCC1CCCO1)N1CCCC1 (stereo not drawn)	75.82%
O=C(NCCNc1ncccn1)N1CCN(Cc2cccnc2)CC1	-0.1396%
Cc1ccc(C)c(CS(=O)(=O)CC(=O)N(C)Cc2cccc(F)c2)c1	-31.79%
CC(=O)NC[C@]1(O)CCN(C(=O)c2ccc(F)c(Cl)c2)C[C@H]1O	117.5%
O=C(NC1CC1)c1cc2c(nc1O)CC(c1cccs1)CC2=O (stereo not drawn)	2.644%
O=C(Nc1nncs1)N(Cc1cccc(F)c1)C1CC1	-1.833%
CNS(=O)(=O)c1cccc(CNc2ccc(C(F)(F)F)nn2)c1	12.46%
CN(Cc1cccnc1)CC1CNCc2nccn2C1 (stereo not drawn)	-0.6774%
O=C(O)C1(Oc2cccc(F)c2)CCN(C2CCOCC2)CC1	114%
CCc1ccc(CN2CCC3(CC2)C(=O)N(C)CCN3CC)cc1	-23.08%
Cc1nn(C)c2nc(N(Cc3nccs3)C3CC3)sc12	96.11%
CCN1CCC(CNS(=O)(=O)N2CCc3ccccc3C2)C1 (stereo not drawn)	5.13%
COc1ccc(F)cc1CSCC(=O)N(CCC#N)CCC#N	-2.312%
CC(=O)N1CCN(c2nc3c(cnn3C(C)(C)C)c(=O)[nH]2)CC1	-9.111%
